High-throughput results from PubChem BioAssay.
Pf growth 96h: P. falciparum growth inhibition at 96 hours; P. falciparum luciferase reporter growth, 96 h; Potency, µM (titrated, usually from 28.7 µM), inactives show at the highest dose activity change, negative = inhibition, usual class: inhibitors; hit rate 6.9% among 320,000; also: potency is read from the fitted curve at half-maximal effect; % is scaled to controls: 0 for no effect and ±100 for the full control effect
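Compounds incubated with erythrocytes infected by luciferase-expressing P. falciparum (2% hematocrit, 0.05% parasitemia final) for 96 hours, 37 C in 5% CO2. Growth inhibition scored as decreased luciferase luminescence.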
Pf growth 48h: P. falciparum growth inhibition at 48 hours (one generation); P. falciparum luciferase growth in erythrocytes, 48 h; Potency, µM (top dose mostly 28.7 µM), inactives show at the top dose activity change, negative = inhibition, most hits filed as inhibitors; hit rate 5.9% among 310,000; AID 504832; also: potency is read from the fitted curve at half-maximal effect; % is scaled to controls: 0 for no effect and ±100 for the full control effect
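Growth was read as firefly luciferase luminescence after a 48 h, 37 C, 5% CO2 exposure of compounds to reporter-bearing P. falciparum cultures (0.1% parasitemia, 2% hematocrit final) in Albumax-supplemented RPMI 1640.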
NS1 function inh: influenza NS1 inhibition. Potency, µM (titrated, usually from 46.1 µM), inactives show at the top dose activity, positive = more growth. AID 2326. hit rate 0.4% among 270,000; calls by dose curve; also: potency is read from the fitted curve at half-maximal effect; actives are rising curves; nearly all actives have a fitted effect of over 50% in size
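A cell-based growth assay was used: compounds that relieve NS1-induced slow growth of budding yeast raise OD600. Assay medium was yeast nitrogen base with ammonium sulphate and -URA supplement, pH 6.0, with 2% galactose.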
FBPA Giardia inh: inhibitors of Giardia lamblia fructose-1,6-bisphosphate aldolase; purified Giardia FBPA; Potency, µM (highest dose often 59.6 µM), without a hit: top-dose activity, negative = inhibition, actives largely listed as inhibitors; hit rate 0.71% among 290,000; AID 2451; also: potency is read from the fitted curve at half-maximal effect; % is scaled to controls: 0 for no effect and ±100 for the full control effect; nearly all actives have a fitted effect of over 55% in size
Target sequence (A8B2U2 whole entry, looked up): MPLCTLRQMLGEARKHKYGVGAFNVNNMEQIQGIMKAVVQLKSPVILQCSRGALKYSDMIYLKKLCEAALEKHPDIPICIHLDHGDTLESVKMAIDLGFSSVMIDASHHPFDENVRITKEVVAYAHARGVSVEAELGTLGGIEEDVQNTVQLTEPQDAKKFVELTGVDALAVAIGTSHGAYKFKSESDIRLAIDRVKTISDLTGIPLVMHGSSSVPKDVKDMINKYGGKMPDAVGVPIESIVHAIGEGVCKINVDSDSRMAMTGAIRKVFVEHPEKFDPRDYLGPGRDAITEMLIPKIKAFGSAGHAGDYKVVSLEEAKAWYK
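Giardia FBPA (40 nM reagent) was preincubated 10 min at RT with compound (up to 57.5 uM final), then substrate plus GAPDH/TPI/NAD/arsenate coupling system with diaphorase/resazurin was added; resorufin fluorescence (525/598 nm) was read after 20 min.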
Shiga inhibitor: Shiga toxin inhibition | hit rate 9.2% among 290,000 | inhibition, % at 38.7 µM | Vero cells, Shiga toxin protein synthesis inhibition reporter; in the data active = inhibition mostly above about 28%, no sharp cut-off; inactive = mostly below about 43%; also: 0% is about no effect
CHX counter: counter-screen for Shiga toxin inhibitors: cycloheximide protein synthesis inhibition; max response, %; cell reporter, cycloheximide protein synthesis inhibition counterscreen; hit rate 12% among 300,000; in the data active = max response mostly above about 13%, no sharp cut-off; inactive = mostly below about 14%; also: read at 38.3 µM for the half of the compounds with a filed dose; 0% is about no effect
Active calls of the source: *; ? = inconclusive; nt = no result given; [ ] = remark or other dose. Sampled rows, rich in hits. Any-hit rate of the full collection: about 21%. Unless noted, calls follow the shape of the dose curve; as a rule, active = well fitted curve in the direction sought with a large enough effect; inconclusive = small, poorly fitted or top-dose-only effect, or another doubt; inactive = no such curve, though single readings can be large; an effect the other way counts as inactive or inconclusive.

SMILES	Pf growth 96h	Pf growth 48h	NS1 function inh	FBPA Giardia inh	Shiga inhibitor	CHX counter
O=C(NCc1ccccn1)c1cc(S(=O)(=O)N2CCCCC2)ccc1Cl	-11%	-3%	nt	nt	nt	nt
O=C(CSc1ccccc1)Nc1ccc(N2CCOCC2)c(F)c1	86%	93%	9%	nt	120*	57*
COc1ccc(NC(=O)CCSc2nnnn2C)cc1	?	100%	nt	8%	51	25*
O=C(NCc1ccccc1)C1=C[C@@H](c2csc3ccccc23)C[C@@H](OCc2ccc(CO)cc2)O1	?	?	16%	-17%	16	-2
Cc1ccc(Cn2c(SC(C)C(N)=O)nc3ccccc3c2=O)cc1 (stereo not given)	?	?	nt	1%	-5	0
CC1=C(C(N)=O)C(c2ccccc2[N+](=O)[O-])n2ncnc2N1 (stereo not given)	211%	nt	-1%	-5%	1	-5
COc1cccc([C@@H]2Oc3ccc(Br)cc3C[C@H]2OC(=O)N[C@H]2CCCc3ccccc32)c1	nt	nt	nt	-7%	nt	nt
Cc1nn(-c2ccccc2)c(NC(=O)C(C)C)c(-c2ccccc2)c1=O	11%	2%	5%	0%	-16	-4
COc1ccc(Cc2nn3c(-c4ccccc4OC)nnc3s2)cc1	?	9.3µM*	-37%	0%	-2	-2
COc1ccc(OCc2cc(C(=O)N(Cc3nccn3C)C(C)C)no2)c2ccccc12	-3%	-15%	-29%	?	47*	43*
CC(=O)C1=NN(c2ccccc2)C(c2cccs2)N1c1ccc(N(C)C)cc1 (stereo not given)	2.1µM*	nt	-4%	-25%	15	15
N/C(=N\OC(=O)c1ccccc1F)c1cccc([N+](=O)[O-])c1	12µM*	146%	-20%	-2%	56*	39*
COc1cc(CNC(C)c2ccccc2)cc(Cl)c1OCC(=O)Nc1ccccc1 (stereo not given)	?	12µM*	-14%	-3%	11	1
O=c1c(-c2ccc(F)cc2)nc2cnc(Oc3ccccc3)nc2n1Cc1cccs1	nt	nt	nt	9%	nt	nt
CCN(CC)CCN(C(=O)c1ccc2ccccc2c1)c1nc2ccc(F)cc2s1	25%	31%	-52%	-21%	51*	9
Cc1cc2c(c(SCC#N)n1)C(=O)OC2	?	143%	nt	0%	-8	-3
COc1ccccc1NC(=O)Cn1nnc(C(=O)Nc2ccccc2)c1N	?	32%	5%	3%	12	11
CCOc1ccc(NC(=O)c2nnn(CC(=O)Nc3ccccc3OC)c2N)cc1	?	45%	-1%	1%	31	19*
COC(=O)CCc1c(C)nn(-c2ccccc2)c1C	nt	19%	-13%	3%	64*	25*
C=CC1CN2CCC1CC2C(OC(=O)OCC)c1ccnc2ccc(OC)cc12 (stereo not given)	0.76µM*	1.7µM*	nt	5%	nt	nt
Fc1cccc(NC(=S)NCCCN2CCOCC2)c1	131%	6%	6%	nt	-23	2
COCCCNC(=S)NC1CCCCC1	41%	-2%	11%	-3%	-4	1
Nc1ncn(C2C[C@H](O)[C@@H](CO)O2)c(=O)n1 (stereo not given in full)	-11%	-3%	nt	nt	nt	nt
CCOC(=O)c1oc2c(c1C)/C(=N/O)CCC2	84%	46%	-25%	13%	66*	41*
CC(/C=N/N1CCN(Cc2ccccc2)CC1)=C\c1ccccc1	?	28%	nt	1%	34	25*
SMILES	Pf growth 96h	Pf growth 48h	NS1 function inh	FBPA Giardia inh	Shiga inhibitor	CHX counter
Cn1c(=O)[nH]c(=O)c2c1nc(NCc1ccco1)n2Cc1ccccc1Cl	-33%	-13%	-3%	4%	-13	7
O=C(NCC[C@@H]1C[C@@H]2C=C[C@H]1C2)c1cc(COc2ccc(F)cc2F)on1	?	-19%	-13%	-4%	-2	3
C/C=C/c1ccc(OCC(O)CN(C)Cc2ccc(SC)cc2)c(OC)c1 (stereo not given)	?	nt	-3%	?	9	-3
C/C(=N\OCc1nc2ccccc2c(=O)n1/N=C/c1cc([N+](=O)[O-])ccc1O)c1ccccc1	?	?	-6%	0%	46*	18*
CCn1cc(C(=O)NCc2ccco2)c2cc(OC)c(OC)cc2c1=O	nt	16%	-13%	-10%	-8	21*
CCCCn1cnc2c(cnn2-c2ccc(F)cc2)c1=O	-25%	58%	-1%	2%	120*	27*
Cc1ccc(C)c(S(=O)(=O)N2CCN(C(=O)CN3C(=O)C4CC=CCC4C3=O)CC2)c1 (stereo not given)	2%	-4%	nt	nt	nt	nt
Cn1nnnc1SCc1ccc(C(=O)Nc2ccc(Br)cc2)cc1	-3%	80%	18%	0%	57*	47*
O=C1C(=O)N(CCCN2CCOCC2)C(c2cccs2)/C1=C(/O)c1ccc2c(c1)OCO2 (stereo not given)	?	15%	-2%	1%	16	29*
COc1ccc(C(=O)NCCCc2nc3ccccc3n2Cc2cc(C)ccc2C)cc1OC	10µM*	12µM*	-24%	3%	13	-3
O=C(Nc1c2ccccc2nc2ccccc12)C(Cl)(Cl)Cl	36%	1µM*	-131%	?	10	1
COc1ccc(C(=O)CC(=O)C(=O)Nc2ccccc2OC)cc1	40%	nt	-45%	-20%	27	7
CCCNC(=O)c1ccc(COc2ccc(CCC)cc2OC)o1	-11%	16%[0.00184 µM]	-6%	7%	17	9
CCCc1ccc(Oc2cc(NN3CCCCC3)c([N+](=O)[O-])cc2[N+](=O)[O-])cc1	84%	38%	6%	10%	-5	-2
Cc1cnc(C(=O)OCC(=O)c2ccccc2)cn1	14%	53%	nt	nt	nt	nt
COc1ccc(CNCCC(c2ccc(OC)cc2)c2ccccc2OC)cc1 (stereo not given)	?	?	1%	0%	-4	-3
CC(C)[C@H](NC(=O)N1CCn2c1nc1ccccc12)C(=O)N1CCCCC1	?	?	-12%	nt	-4	-2
CCOCC(=O)Nc1nnc(C2CCCCC2)s1	-1%	100%	-42%	0%	46*	36*
COC(=O)C1=C(c2ccc(OC(F)(F)F)cc2)C[C@@H]2CC[C@H]1N2C(=O)NCCOc1ccc(OC)cc1	5.9µM*	?	nt	nt	nt	nt
Cc1cc(C(=O)OCC(=O)N2CC(=O)Nc3ccccc32)c(C)n1-c1ccc(F)cc1	2.6µM*	4.7µM*	7%	-2%	2	6
O=C(O)[C@@H]1[C@@H]2C[C@H]3c4[nH]c5ccccc5c4CCN3C[C@@H]2CC[C@@H]1O	5.7µM*	?	nt	?	nt	nt
Cc1cccc(NC(=S)N(CCc2nc3cc(C)c(C)cc3[nH]2)Cc2cccnc2)c1	-5%	?	-1%	-1%	-8	-4
CC(=O)N1CCC[C@@]2(CCN(C(=O)Nc3cccc(C#N)c3)C2)C1	nt	nt	nt	1%	nt	nt
O=C(C1CCCCC1)N1CCN(c2ccnc3cc(Cl)ccc23)CC1	3.3µM*	1.9µM*	-34%	12%	-9	-10
